Laboratory results reported in PubChem BioAssay (NCI).
About 83,000 compounds went through this panel and 20% of them were active in at least one assay; those are over-represented in the sample as a whole.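 Note: values are percent growth. 100 is the growth of untreated cells, values between 100 and 0 indicate rising inhibition; between -100 and 0 indicates cell death.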 The source made the active and inactive calls.

Tested on: RPMI-8226 leukemia
Test: NCI-60 one-dose screen, 48 h (100 = growth as untreated, 0 = no growth, -100 = all killed)
Conditions: 10 µM unless noted
Procedure: Growth inhibition of the RPMI-8226 human tumor cell line is measured as a screen for anti-cancer activity. Cells are grown in 96 well plates and exposed to the test compound for 48 hours. Compounds are tested at a single concentration, which is 10^-5 M for most compounds. The reported endpoint is percent growth (GI% or GIPRCNT), where numbers from 0 - 100% represent growth inhibition, and numbers from -100% - 0 represent cell death. For example, a value of 40 represents 60% growth inhibition. A value of 0 means no net growth occurred over the course of the experiment. A value of -40 indicates 40% of cells at the beginning of the experiment died by the end of the experiment. A value of -100 means all cells are dead at the end of the experiment.
NCI-60 Human Tumor Cell Lines Screen was performed using the standard one-dose NCI protocol, which is described in more detail at https://dtp.cancer.gov/discovery_development/nci-60/default.htm.
Compounds with GIPRCNT values below 10 were considered active. Activity score was based on GIPRCNT using the following formula: […]
Score is 0 for GIPRCNT values of 100 or above, 50 for GIPRCNT values of 0, and 100 for GIPRCNT values of -100.

Compound	growth
C[C@H](C(=O)Nc1ccc(S(N)(=O)=O)cc1)S(=O)(=O)c1ccccc1	110% (inactive)
c1cc2nc(-c3cn[nH]c3)c3c(c2cc1-c1cn[nH]c1)C1CCC3C1 (stereo not given)	50.6% (inactive)
CC(C)n1cnc2c(Nc3cccc(Cl)c3)nc(N[C@H]3CCCC[C@@H]3N)nc21	19.8% (inactive)
CCOC(=O)CC1C(COC(=O)NC)OC(n2cnc3c(NC(=O)Nc4ccccc4)ncnc32)C1O[Si](C)(C)C(C)(C)C (stereo not given)	39.7% (inactive)
COc1cccc(Cc2nn3cc(-c4ccccc4)nc3s2)c1	33.7% (inactive)
O=C(Oc1cccc2ccccc12)Oc1cccc2ccccc12	113% (inactive)
CC(=O)CC(c1cccs1)c1c(-c2ccccc2)[nH]c2ccccc12 (stereo not given)	78% (inactive)
CCCCNc1nc(NN2C(=O)c3cccc4cccc(c34)C2=O)nc(-n2cnc3ccccc32)n1	86.9% (inactive)
COC(=O)/C=C1\S/C(=N\Nc2ccc([N+](=O)[O-])cc2[N+](=O)[O-])N(C2CCCCC2)C1=O	-21.8% (active)
CCCCNC(=O)Oc1ccc(/C(=C(\C)c2ccc(Cl)cc2)c2ccc(OCCN(CC)CC)cc2)cc1	63.9% (inactive)
N#Cc1c(-c2ccc(Cl)cc2)nc2c(c(-c3ccccc3)nn2-c2ccccc2)c1-c1ccc(O)cc1	17.9% (inactive)
COc1cccc(OC)c1C(=O)N[C@@H]1C(=O)N2[C@@H]1SC(C)(C)[C@@H]2C(=O)O	102% (inactive)
CCOC(=O)Nc1ccc(C(=O)/C=C/c2ccccc2)cc1	18.9% (inactive)
Cc1oc2nc[nH]c(=O)c2c1C(=O)/C=C/c1ccc(Br)cc1	-3.59% (active)
NC1CCN(c2nc(Nc3cccc(C(F)(F)F)c3)c3c(=O)[nH]ccc3n2)CC1	-45.4% (active)
O=C(N/N=C/c1c(Cl)cccc1Cl)c1ccc(C(F)(F)F)nc1Nc1cccc(C(F)(F)F)c1	13.8% (inactive)
CN1C(=C2C(=O)OC(C)(C)OC2=O)CCC1C(=O)NCc1ccc(Cl)cc1Cl (stereo not given)	82.9% (inactive)
O=C(CCCCCCSc1nc(-c2ccccc2)cc(-c2ccccc2)n1)NO	7.64% (active)
Cc1cc2nc3ccc(N=Nc4ccc(N(C)C)cc4)cc3n(-c3ccccc3)c-2cc1=N	-63.5% (active)
Nc1nc(Cl)cc(=O)n1Cc1ccccc1	100% (inactive)

Compound	growth
CCc1nnc(NC(=O)c2nnn(-c3ccccc3)c2-c2ccco2)s1	91% (inactive)
NS(=O)(=O)c1ccc(N=Nc2ccc(-c3nn4cc(-c5ccccc5)nc4s3)cc2)cc1	105% (inactive)
COc1cc(CCCO)c(OC)c(OC)c1OC	112% (inactive)
Cc1ccc(S(=O)(=O)N/N=C/C2(c3ccccc3)CC2)cc1	96.9% (inactive)
COc1nc2ccccc2cc1-c1nc2c(cnn2-c2ccccc2)c(=O)[nH]1	44.2% (inactive)
CNc1ccc(Nc2cccc(C)c2)c2c1C(=O)c1ccccc1C2=O	74.3% (inactive)
COc1ccc(-c2nc3sc(-c4ccccc4)cn3n2)cc1	78.6% (inactive)
COc1ccc(C2CC(c3ccc(Nc4nc(Nc5ccc(F)cc5)nc(Nc5ccc(Cl)cc5)n4)cc3)=NN2C(C)=O)cc1 (stereo not given)	90.8% (inactive)
CC(=O)c1ccc(Nc2nc(C(C)=O)c(C)s2)cc1	95.1% (inactive)
c1cc(NCCc2ccncc2)nc(-n2cnc3ccccc32)c1	68.5% (inactive)
C=CCNc1ccc2c3c(cccc13)C(=O)N(N1C(=O)c3cccc4cccc(c34)C1=O)C2=O	109% (inactive)
CCOc1ccc2nc(SCc3nc4n(n3)S(=O)(=O)c3ccccc3N4C)sc2c1	30.7% (inactive)
Oc1ccc(CCl)c2cccnc12	57.4% (inactive)
Brc1ccc2[nH]cc(-c3nc(-c4c[nH]c5ccncc45)cs3)c2c1	-23.4% (active)
CCN(CC)Cc1cc(Nc2c3ccc(Cl)cc3nc3ccc(OC)cc23)ccc1O	21.7% (inactive)
O=C1NC(=O)C(Cn2cnc3ccccc32)N1 (stereo not given)	99.5% (inactive)
COc1ccc(-c2[nH]ncc2-c2cc3c(c(OC)c2)OCC(=O)N3)cc1	29.3% (inactive)
CN1CCN(c2ccc(-c3cc4c(Nc5ccc(F)c(Cl)c5)ncnn4c3)cc2)CC1	13.1% (inactive)
Cc1cc(=O)oc2cc(OC(=O)CN3CCN(C)CC3)ccc12	103% (inactive)
NS(=O)(=O)c1ccc(-n2nc(-c3ccc(Cl)cc3)c3ccccc3c2=O)cc1	84.6% (inactive)
